High-throughput results (PubChem)
Sfp inh: Sfp phosphopantetheinyl transferase inhibition; Q9F4F7; Biochemical Sfp PPTase activity, qHTS; Potency, µM, for inactives: largest response in the series, negative = inhibition, usual class: inhibitors; 3.5% of 310,000 active; AID 1490;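 also: the enzyme is Sfp with the accession as filed and its product quenches rhodamine fluorescence; 0% = enzyme reaction without inhibitor and -100% = no enzyme wells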
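After 15 min at room temperature with compound, 15 nM Sfp received 5 uM rhodamine-CoA plus 12.5 uM BHQ-2-ybbR (50 mM Hepes pH 7.6, 10 mM MgCl2). Rate came from the fluorescence difference over 30 min, ex 525/em 598 nm.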
12-LOX inh: ALOX12 (human) lipoxygenase inhibition | P18054 | purified 12hLO, xylenol orange hydroperoxide absorbance | Potency, µM (titrated, usually from 108 µM), without a hit: top-dose activity change, negative = inhibition, most hits filed as inhibitors | 1.1% of 580,000 active | AID 1671190
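Hydroperoxide product was detected by ferrous iron/xylenol orange as the 573 to 405 nm absorbance ratio. Arachidonic acid at 40 uM (final) was turned over for 30 min at room temperature by 150 nM human 12hLO, pH 7.0 Hepes buffer, after 15 min compound preincubation.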
PLK1 PBD block: blocks phosphopeptide binding to human PLK1 polo-box domain | P53350 | Plk1 PBD binding of FITC phosphopeptide, fluorescence polarization | Potency, µM, inactives show max response, negative = inhibition, most hits filed as inhibitors | 2.8% of 360,000 active; also: series mostly up to about 57 µM; nearly all actives have a fitted effect of over 65% in size
VDR inhibitor: vitamin D3 receptor (human) inhibition | P11473 | VDR-SRC2-3 peptide fluorescence polarization, 2 h | Potency, µM, for inactives: max response, negative = inhibition, actives largely listed as inhibitors | 0.93% of 400,000 active | AID 504847
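After 23 nl compound addition and a short centrifugation, plates sat for 2 hours at ambient temperature; polarization of fluorescence then indicated loss of VDR binding to peptide SRC2-3.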
* marks the source's active call; other numbers are inactive results; u = inconclusive; x = no result shown; [ ] = dose if it differs, or a comment. Compounds with a hit are over-represented: about 4.2% of the library has one in this group of screens. Calls follow the shape of the dose curve; as a rule, active = well fitted curve in the direction sought with a large enough effect; inconclusive = small, poorly fitted or top-dose-only effect, or another doubt; inactive = no such curve, though single readings can be large; an effect the other way counts as inactive or inconclusive. Unless noted, % is scaled to controls: 0 for no effect and ±100 for the full control effect; potency is read from the fitted curve at half-maximal effect.

SMILES	Sfp inh	12-LOX inh	PLK1 PBD block	VDR inhibitor
OC(c1ccccc1)c1nc2ccccc2s1 (stereo not given)	-3%	0%	12µM*	-8%
Cc1ccc(CN(C)C(=O)c2cc(COc3ccc(F)cc3Cl)on2)o1	35µM*	-19%	15µM*	u
C=CCNc1sc(C(=O)c2ccccc2)c(N)c1-c1nc2ccccc2s1	20µM*	x	17µM*	-14%
CC(=O)N(c1nc(/C=C\C(=O)O)cs1)c1ccccc1F	-4%	1%	-8%	4%
Cc1cccc(N2CCN(CC(O)COc3ccc4ccccc4c3)CC2)c1 (stereo not given)	x	1%	-3%	-20%
O=C(Nc1cccc(F)c1)N1CCC2(CC1)CCN(C(=O)c1cnccn1)CC2	13%	-5%[57.4 µM]	x	11%
CCNC(=S)N1CCCCC1CO (stereo not given)	-9%	3%	-5%	-2%
CCOc1ccc2nc(NC(=S)NCc3ccccc3)sc2c1	u	u	27µM*	u
Cc1[nH]n(-c2ccccc2)c(=O)c1Sc1ccc(Cl)cc1	15%	u	0%	-1%
O=C(CSc1n[nH]c(=O)[nH]c1=O)Nc1ccc(C(=O)O)cc1	u	-5%	-7%	6%
COc1cccc(CN2CCN(Cc3cc(OC)c(OC)cc3OC)CC2)c1	56µM*	u	4%	2%
Cc1ccc(OCC(O)Cn2c(N3CCCCC3)nc3c2c(=O)[nH]c(=O)n3C)cc1 (stereo not given)	7%	12%	-1%	-5%
Clc1cccc(N/N=C(/c2ccccc2)c2ccncc2)c1	x	40µM*	x	x
CCCCCCCC/C=C\CCCCCCCC(=O)NCCO	13%	-15%	-15%	1%
COc1cc(C(=O)OCC(=O)Nc2c(C)n(C)n(-c3ccccc3)c2=O)c([N+](=O)[O-])cc1OC	x	u	-4%	-21%
C#CCOCCOCCOCCNc1nc(N2CCN(C(=O)[C@H](Cc3ccc(O)cc3)n3cc([C@@H](N)C(C)CC)nn3)CC2)nc(N2CCN(C(=O)[C@H](Cc3cc4ccccc4[nH]3)n3cc([C@@H](N)CC(C)C)nn3)CC2)n1 (stereo not given in full)	50µM*	u	1%	16%
CN1CCN(S(=O)(=O)c2ccc(NC(=S)NC(=O)c3ccc(Cl)cc3)cc2)CC1	22µM*	u	19µM*	-16%
Cc1ccccc1-c1nc(CN2CCC(C(=O)NCC3CCCO3)CC2)c(C)o1 (stereo not given)	3%	0%	-10%	-17%
Cc1ccc(OCCCC(=O)N2CCOCC2)cc1	-4%	0%	12µM*	-3%
N#CC(C#N)=C1NC2(CCCCC2)Cc2ccccc21	27%	u	-13%	0%
COc1cccc(C(=O)NNC(=O)Cc2csc(N)n2)c1	56µM*	1%	-2%	3%
O=C(NCCc1cn[nH]c1)C1CCC(=O)N(CCc2cccc(F)c2)C1 (stereo not given)	5%	14%	3.4µM*	u
O=C(CSc1nc2ccccc2[nH]1)NCc1ccco1	4%	10%	-14%	8%
COc1cccc(CN2CCN(C(=O)c3ccc(-c4ccccc4)cc3)CC2)c1	-16%	u	0%	0%
COc1ccccc1C(=O)Nc1ccc2c(c1)nc1n2CCN(C2CCCCC2)C1	-5%	-7%	17µM*	u
SMILES	Sfp inh	12-LOX inh	PLK1 PBD block	VDR inhibitor
CC(C)c1ccc(C2(O)C(=O)Nc3cc(Br)ccc32)c(O)c1 (stereo not given)	9%	u	27µM*	u
CC(C)(C)NC(=O)CSc1nc2ccccc2n1-c1ccccc1	50µM*	-17%	-21%	13%
CCC(C)(C)NC(=O)CN(Cc1ccccc1Cl)C(=O)CCC(=O)Nc1cc(C)ccn1	20µM*	-3%	-5%	-3%
CCn1cc(C(=O)NC(=S)Nc2cccc(O)c2)cn1	79µM*	u	-7%	4%
O=C(c1ccc(Cl)cc1)c1ccc(CN2C(=O)c3ccccc3C2=O)o1	9%	0%	2%	4%
O=C(COc1ccccc1)NNC(=S)NC(=O)c1ccccc1	u	u	u	15%
O=C1CSC(=Nc2ccccc2)N1Cc1ccccc1	-14%	-6%	-12%	-9%
CCc1c(C)sc2nc(N(CCO)CCO)n3nc(-c4ccccc4)nc3c12	x	-24%	x	x
Cc1c(N=C/C=C2\N(C)c3ccccc3C2(C)C)c(=O)n(-c2ccccc2)n1C	0%	-14%[57.4 µM]	-3%	-19%
Cc1ccc(OC2(C(=O)N[C@H]3CCc4ccccc43)CCNCC2)cc1	x	-6%	x	x
N#CCC(=O)Nc1ccc(C(=O)NCC(c2ccco2)N2CCCCC2)cc1 (stereo not given)	0%	-10%	-6%	-5%
